Screening data from PubChem BioAssay.
NPC1 promoter act: activates the NPC1 promoter. Huh7 NPC1 promoter luciferase reporter, 24 h. Potency, µM (doses to about 9.22 µM), without a hit: top-dose activation, hits mostly activators. 2.4% of 320,000 active. AID 485313; also: % of control where 0% means no effect; nearly all actives have a fitted effect of over 60% in size
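Huh7 cells stably carrying NPC1 promoter–luciferase, plated in Opti-MEM with 10% FBS for 2 h, were exposed to compound in DMSO for 24 h at 37 °C; luciferase reagent was added for 10 min and luminescence read.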
Rab9 promoter act: Rab9 promoter activation; 2.8% of 320,000 active; AID 485297; Huh7 Rab9 promoter-luciferase reporter, luminescence, 24 h; Potency, µM (titrated, usually from 9.22 µM), for the others: at the highest dose activation, negative = inhibition, usual class: activators; also: % of control where 0% means no effect; nearly all actives have a fitted effect of over 60% in size
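Steps: seed 1500 Huh7 Rab9-luc cells per well, rest 2 h at 37 °C; add compound in DMSO; incubate 24 h; add luciferase reagent, 10 min ambient; read luminescence.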
SMN2 splice enh: SMN2 splice variant enhancement | AID 1458 | Potency, µM (doses to about 46.1 µM), for the others: at the highest dose activity change, positive = activation, most hits filed as activators | HEK293 SMN2-luciferase splicing reporter, luminescence, 30-36 h | 2.8% of 210,000 active; also: % of control where 0% means no effect; nearly all actives have a fitted effect of over 55% in size
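HEK293 cells carry an SMN2 […]–luciferase reporter in which exon 7 inclusion puts luciferase in frame. Cells were plated 10-12 h before compound addition, then incubated 30-36 h at 37C. ONE-Glo luminescence was read; sodium butyrate at 4.5 mM final served as control.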
KinaseGlo FLuc: counter-screen: inhibitors of Kinase-Glo firefly luciferase; Potency, µM (top dose mostly 38.3 µM), for inactives: at the highest dose activity change, negative = inhibition, most hits filed as inhibitors; Q27757; Kinase-Glo luciferase, ATP luminescence, 8 min; 0.28% of 200,000 active; also: % is scaled to controls: 0 for no effect and ±100 for the full control effect; nearly all actives have a fitted effect of over 60% in size
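Inhibition of Kinase-Glo luciferase light generation was assessed at 10 uM ATP in pH 7.2 imidazole buffer, with luminescence measured after eight minutes at ambient temperature.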
FLuc counter: inhibits or activates purified firefly luciferase, miR-21 counter-screen | P08659 | AID 588342 | Potency, µM (doses to about 57.5 µM), for inactives: at the highest dose activity change, negative = inhibition, most hits filed as inhibitors | purified FLuc, Km substrates, luminescence inhibition | 6.9% of 360,000 active;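 also: plate controls were vehicle for no effect and reference inhibitor for full effect; nearly all actives have a fitted effect of over 55% in size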
Target sequence (P08659 whole entry, looked up): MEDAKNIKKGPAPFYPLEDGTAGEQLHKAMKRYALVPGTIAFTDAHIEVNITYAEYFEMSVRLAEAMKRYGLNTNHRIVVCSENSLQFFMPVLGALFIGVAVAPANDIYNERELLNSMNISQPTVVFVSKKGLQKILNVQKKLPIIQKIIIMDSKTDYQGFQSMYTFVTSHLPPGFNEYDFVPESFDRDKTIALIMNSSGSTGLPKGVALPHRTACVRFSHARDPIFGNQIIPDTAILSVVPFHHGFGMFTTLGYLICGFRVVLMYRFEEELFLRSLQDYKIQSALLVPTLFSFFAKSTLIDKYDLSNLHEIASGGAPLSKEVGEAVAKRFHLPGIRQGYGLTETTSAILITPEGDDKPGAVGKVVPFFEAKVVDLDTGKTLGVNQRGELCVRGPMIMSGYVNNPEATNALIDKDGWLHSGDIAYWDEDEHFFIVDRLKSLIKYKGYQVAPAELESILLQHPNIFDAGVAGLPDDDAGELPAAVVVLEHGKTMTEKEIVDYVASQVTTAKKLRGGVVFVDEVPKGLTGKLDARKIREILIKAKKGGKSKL
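Biochemical qHTS of compounds, final roughly 60 µM downward over six points, against 10 nM purified firefly luciferase using Km concentrations of substrates (10 uM D-luciferin, 10 uM ATP) in Tris acetate pH 7.5 buffer; luminescence output.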
ELG1 genotox: genotoxicity induction in ELG1-luciferase HEK293T cells | HEK293T ELG1-luciferase reporter, luminescence, 16 h | Potency, µM (titrated, usually from 46 µM), for inactives: top-dose activity change, positive = activation, usual class: activators | 1.3% of 330,000 active | AID 504466; also: % of control where 0% means no effect; nearly all actives have a fitted effect of over 60% in size
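Genotoxic stress is detected as increased luminescence from luciferase-tagged ELG1 in HEK293T cells, measured with ONE-Glo after a 16 hr treatment at 37 °C.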
Numbers without * were called inactive; ? = inconclusive; . = no result given. An excerpt weighted towards active compounds, which were near 7.4% of everything screened. Calls follow the shape of the dose curve; as a rule, active = well fitted curve in the direction sought with a large enough effect; inconclusive = small, poorly fitted or top-dose-only effect, or another doubt; inactive = no such curve, though single readings can be large; an effect the other way counts as inactive or inconclusive. Potency is read from the fitted curve at half-maximal effect.

SMILES | NPC1 promoter act | Rab9 promoter act | SMN2 splice enh | KinaseGlo FLuc | FLuc counter | ELG1 genotox
O=C(O)c1cc(-c2cc3ccccc3o2)nn1-c1ccccc1 | -4% | 14% | 13% | 2% | ? | 5%
Cc1ccccc1CN1CCCOCCS1(=O)=O | -5% | 1% | . | . | 1% | -1%
CCCCOc1ccc(CC2CCC(=O)NC2=O)cc1 (stereo not given) | 7% | -2% | -5% | 4% | -9% | 5%
CCc1ccc(C2=CC(c3cccc(C)c3)n3c(nc4ccccc43)N2)cc1 (stereo not given) | . | . | . | . | 1.2µM* | .
O=C1CCCN1CCCNc1ncnc2c1cnn2-c1ccc(Cl)cc1 | ? | ? | -35% | 2% | 17µM* | 18µM*
CCN(CC)c1ccc2cc(C(=O)NCc3ccc(F)cc3)c(=N)oc2c1 | 3% | 0% | . | . | 17µM* | -11%
CC1(C)Cc2nc3sc4c(SCC(=O)NCc5ccco5)ncnc4c3cc2CO1 | -2% | ? | ? | -3% | 5.4µM* | 2.1µM*
COCc1cc(C)nc(SCC(=O)Nc2ccc3[nH]c(=O)[nH]c3c2)c1C#N | -2% | -1% | . | . | 3% | ?
Cc1ccc(NC(=O)C2CCCN2C(=O)c2cccs2)c(C)c1 (stereo not given) | 0% | -3% | . | . | 1% | 0%
Cn1c(=O)cc(SCC(=O)NCCc2ccc(Cl)cc2)c2cc(Cl)ccc21 | . | . | 7% | . | -9% | .
CC1CCN(c2ccc(C(=O)NCc3cccs3)cn2)CC1 | ? | ? | 15% | -2% | 24µM* | ?
COc1ccc(-c2nnc(SCC(=O)NC3CCCCC3)nc2-c2ccc(OC)cc2)cc1 | . | . | . | . | 4% | .
CCCOc1ccc(C(=O)NC2CCSc3ccccc32)cc1 (stereo not given) | 23% | -1% | . | . | 3% | 3%
Cc1ccc(/C=C(\C#N)C(=O)Nc2cccc(Br)c2)o1 | . | . | 1% | . | 2% | .
CC1CCC(NC(=O)CCC(=O)N2CC(C)Oc3ccccc32)CC1 (stereo not given) | ? | ? | . | . | ? | 6%
CC1CCC(NC(=O)CN2C(=O)NC(C)(C)C2=O)CC1 (stereo not given) | 1% | -8% | . | . | -1% | 0.12µM*
CCN(C(=S)Nc1ccc(C(C)=O)cc1)C1CCCCC1 | -31% | ? | 2% | -1% | ? | 7%
Cc1ccc(CSc2nnc(-c3cccs3)n2C)cc1 | 10% | 10% | 4% | -1% | -14% | 7%
COc1cc(OC)c2c(c1)C(=O)OC2 | -2% | 3% | 15% | 2% | 0% | 9%
COC(=O)c1c(-c2cccs2)csc1NC(=O)COc1ccc(C)cc1 | . | . | . | . | -18% | .
Cc1ccccc1/C=c1\s/c(=C\C(=O)C(C)(C)C)[nH]c1=O | -1% | -1% | -15% | -1% | 17µM* | -11%
Cc1cccc(CSc2cn(CC(=O)N3CCOCC3)c3ccccc23)c1 | ? | ? | ? | -17% | 15µM* | ?
O=C(COC(=O)c1cccc(NC(=O)c2ccc(Br)cc2)c1)c1ccc(Cl)cc1 | . | . | ? | . | 2.7µM* | .
CC(C)(C)OC(=O)C[C@H]1C/C=C\C[C@H](CC(=O)NCCO)C(=O)NCCOC1=O | . | . | . | . | . | 5%
COc1cc2[nH]c(C(=O)Nc3ccc4c(c3)OCCO4)cc2c(OC)c1OC | 17% | 14% | . | . | 8.5µM* | ?
SMILES | NPC1 promoter act | Rab9 promoter act | SMN2 splice enh | KinaseGlo FLuc | FLuc counter | ELG1 genotox
COc1ccc(C2CC(C)(c3ccc(OC)cc3OC)Nc3ccccc3N2)c(OC)c1 (stereo not given) | 2.8µM* | 1.1µM* | . | -24% | 7.6µM* | 8.2µM*
CCCCCCOC(=O)Sc1nc2ccccc2o1 | -1% | 0% | 4% | -1% | 24µM* | 1%
O=C(Nc1ccccc1F)c1ccc(COc2ccc(Cl)cc2Cl)o1 | -1% | 0% | 13µM* | 2% | ? | -3%
COc1ccc(NC(=O)C(=O)NCCC2CCCCN2S(=O)(=O)c2cccs2)cc1 (stereo not given) | -27% | -15% | . | . | -14% | -5%
CCn1c(SCc2nc3ccccc3s2)nnc1-c1ccccc1 | 3% | 1% | -3% | 16% | 15µM* | 13µM*
CC(C)c1ccc(/C=N/Nc2cc(N3CCOCC3)nc(N3CCOCC3)n2)cc1 | 1% | -3% | -3% | 4% | 3% | -7%
COc1cccc(NC(=O)Nc2ccc3snnc3c2)c1 | . | . | 19% | . | 17µM* | .
CCC1CCCCN1C(=O)CSc1nnc(-c2cccc(Cl)c2)o1 (stereo not given) | 28% | 13% | ? | 4% | ? | 18µM*
CCOC(=O)CSc1nc2cc3c(cc2cc1C#N)OCCO3 | 2µM* | ? | 5.6µM* | 1% | ? | 6.5µM*
CC(=O)Nc1cccc(C(=O)/C=C/c2ccc(Br)cc2)c1 | -2% | -5% | 16% | 2% | ? | -20%
CSc1ccccc1NC(=O)CN(C)C(=O)c1ccc(-n2cccn2)cc1 | -7% | -4% | . | . | -2% | -1%
NNC(=O)c1ccc(COc2ccc3c(c2)CCC3)cc1 | ? | ? | ? | -2% | ? | -1%
Cc1c(N=Cc2nc3ccccc3n2C)c(=O)n(-c2ccccc2)n1C | 0% | 5% | 1% | 11µM* | 1.5µM* | ?
CCc1ccc(C(=O)Nc2cccc(-c3nn[nH]n3)c2)s1 | 2% | 23% | . | . | 1.5µM* | 0%
Cc1ccccc1NC(=S)N/N=C/c1ccc(O)cc1O | ? | 26% | . | . | 2.4µM* | ?
Cc1cc(C(=O)CN2CCN(CC(=O)Nc3ccc(F)cc3)CC2)c(C)n1C1CC1 | 0% | -5% | . | . | . | 1%
COc1ccc2c(=O)c3ccccc3oc2c1 | 3.5µM* | ? | . | . | 12µM* | ?
